PubChem BioAssay (NCATS)
Results filed as inconclusive are left out. Where a call stands in place of a potency, no number is given. Calls of active or inactive are those of the source. Unless noted, calls follow the shape of the dose curve; as a rule, active = well fitted curve in the direction sought with a large enough effect; inconclusive = small, poorly fitted or top-dose-only effect, or another doubt; inactive = no such curve, though single readings can be large; an effect the other way counts as inactive or inconclusive.

Tests used:
[1] = molecular target: ATP-dependent DNA helicase Q1 (Homo sapiens) (UniProt P46063); assay: qHTS Validation Assay for Inhibitors of RecQ-Like Dna Helicase 1 (RECQ1) (AID 2353)
How it was run: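 RECQ1T1 50 nM; forked duplex (20 bp + 30-nt ss tails) 200 nM, ATP 2 mM final; pH 8.0, 2 mM MgCl2, 2.5 ug/ml poly(dI-dC); 15 min compound preincubation; discontinuous kinetic read over 2 h at RT.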

[2] = Cytometric Cell-Based qHTS for Inhibitors of the mTORC1 Signaling Pathway in MEF (Tsc2-/-, p53-/-) Cells (AID 2660);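 also: Tsc2 and p53 null MEFs carrying empty vector with compound for 24 h; percent of cells above a phospho-rpS6 to PI ratio cutoff in each well; series mostly up to about 38 µM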
How it was run: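 Readout: Alexa-488 phospho-rpS6 (Ser235/236) intensity divided by PI intensity, thresholded against 7.5 nM rapamycin wells and reported as % positive cells. PI cell count served as the viability measure. Compound exposure was 24 hrs at 37 degree Celsius.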

[3] = High Content Imaging Cell-Based qHTS for Inhibitors of the mTORC1 Signaling Pathway in MEF Cells (AID 2667); also: potency is read from the fitted curve at half-maximal effect
How it was run: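 Tsc2-/-, p53-/- MEFs stably re-expressing WT Tsc2, grown in DMEM + 10% FBS, were treated with compounds for 24 hrs at 37 degree Celsius, fixed, and stained with Alexa-488 phospho-rpS6 Ser235/236 antibody plus Hoechst; results given as % positive cells.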

[4] = Cytometry Cell-Based qHTS for Inhibitors of the mTORC1 Signaling Pathway in MEF cells (AID 2668); also: potency is read from the fitted curve at half-maximal effect
How it was run: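 WT MEFs (Tsc2-/-, p53-/- stably re-expressing WT Tsc2) in DMEM + 10% FBS received compounds 24 hrs after plating, for 24 hrs at 37 degree Celsius. Fixed cells stained with Alexa-488 anti-phospho-rpS6 Ser235/236 and propidium iodide; laser-scanning cytometry read-out.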

[5] = Validation screen for small molecules that induce DNA re-replication in MCF 10A normal breast cells (AID 463097); also: nearly all actives have a fitted effect of over 60% in size; also: potency is read from the fitted curve at half-maximal effect
How it was run: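 Readout: Hoechst nuclear fluorescence intensity, 405 ex / 500-530 em, by scanning plate imager; re-replication scored as increase in nuclei with elevated DNA content. Cells exposed to compound 48 hr, 37 C, 5% CO2 beforehand.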

[6] = molecular target: Ubiquitin carboxyl-terminal hydrolase 2 (Homo sapiens) (UniProt O75604); assay: qHTS Validation Assay for Inhibitors of Ubiquitin-specific Protease USP2a Using CHOP2 as the Reporter (AID 463106); also: potency is read from the fitted curve at half-maximal effect
How it was run: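 Readout was coupled fluorescence (Ex 485/Em 531 nm), read 60 min after adding 25 nM final Ub-CHOP2 and 25 nM reporter substrate. Beforehand, 10 nM final USP2 core had 30 min at RT with compound in pH 8.0 buffer. Curves were fitted after normalization to NEM and flagged for artifacts using time-zero reads.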

[7] = molecular target: DNA polymerase III PolC-type (Bacillus subtilis (strain 168)) (UniProt P13267); assay: qHTS Validation Assay for the Inhibitors of DNA Replication in Gram-Positive Bacteria (AID 485295); also: potency is read from the fitted curve at half-maximal effect
How it was run: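 Reconstituted B. subtilis holoenzyme (Pol III, beta clamp, SSB, primase) was preincubated with compound at room temperature, then given single-stranded circular M13Gori plus dNTPs and NTPs. EDTA-containing PicoGreen stopped the reaction, and dsDNA product was read by fluorescence.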

[8] = molecular target: Tumor susceptibility gene 101 protein (Homo sapiens) (UniProt Q99816); assay: qHTS Validation Assay for Iinhibitors of HIV-1 Budding by Blocking the Interaction of PTAP/TSG101 (AID 485342; calls by dose curve)
How it was run: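 Tsg101 binding domain (10 uM final) in pH 7.5 HEPES/NaCl/Tween 20/EDTA/TCEP buffer was mixed with pin-transferred compounds, then FITC-labeled PTAP peptide (50 nM final) was added; after 20 min at r.t., fluorescence polarization was read.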

[9] = qHTS Validation Assay to Find Inhibitors of Chronic Active B-Cell Receptor Signaling (AID 485345; active = well fitted curve in the direction sought with a large enough effect in the main read-out, with a control signal flat, not every such curve was filed as active; also: potency is read from the fitted curve at half-maximal effect)
How it was run: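 Read-out: ratio of filter-corrected green (IkappaBalpha fusion) to red (native) luciferase signal in doxycycline-induced TMD8 cells after 4 h at 37C. Titration spanned 46 uM–3 nM; Data were normalised to basal cells and 10 uM MG-132 wells.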

[10] = molecular target: Beta-2 adrenergic receptor (Homo sapiens) (UniProt P07550); assay: qHTS validation assay of beta-arrestin-biased ligands of beta2-adrenergic receptor (AID 485366)
How it was run: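 Agonist activity is measured as luciferase luminescence downstream of beta-arrestin recruitment to recombinant beta2-AR in Tango cells. Exposure lasts 18 hr at 37 degrees C, and curves are categorized by r2, response size and activity.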

[11] = molecular target: ATP-dependent 6-phosphofructokinase (Trypanosoma brucei brucei) (UniProt O15648); assay: qHTS Validation Assay to Find Inhibitors of T. brucei phosphofructokinase (AID 485368); also: potency is read from the fitted curve at half-maximal effect
How it was run: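 Inhibition derived from concentration-response curves of luminescence, ranked by r2, response size and curve class; the underlying reaction used 1.25 nM PFK, 0.1 mM ATP and 0.5 mM F6P, 45 min, room temperature.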

[12] = Quantitative high throughput screen for delayed death inhibitors of the malarial parasite plastid, 48 hour incubation (AID 488752); also: nearly all actives have a fitted effect of over 65% in size; also: potency is read from the fitted curve at half-maximal effect
How it was run: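 One-generation (48 h) growth assay: a decrease in luciferase signal from an integrated reporter in P. falciparum-infected red cells (0.1% parasitemia, 2% hematocrit) after compound exposure at 37 C indicates parasite inhibition.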

[13] = molecular target: Thioredoxin reductase 1, cytoplasmic (Rattus norvegicus) (UniProt O89049); assay: qHTS Assay for Substrates of Mammalian Selenoprotein Thioredoxin Reductase 1 (TrxR1) (AID 488772);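 also: series mostly up to about 57 µM; a drop in NADPH fluorescence below the no-compound background marks a TrxR1 substrate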
How it was run: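 In this dual-purpose format, potential substrates are identified from the first fluorescence read after selenite addition, not from the 8-minute delta. Rat enzyme is preincubated with NADPH and then with compound at ~22 deg C.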

[14] = molecular target: Flap endonuclease 1 (Homo sapiens) (UniProt P39748); assay: qHTS Validation Assay for the Inhibitors of Human Flap endonuclease 1 (FEN1) (AID 488816); also: potency is read from the fitted curve at half-maximal effect
How it was run: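 qHTS format: compounds and 10 nM FEN1 incubated 15 min at room temperature before adding 50 nM substrate. Cleavage followed by reads at 0 and 15 min; normalized data fitted to a four-parameter Hill curve.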

[15] = Quantitative high throughput screen for delayed death inhibitors of the malarial parasite plastid, 96 hour incubation (AID 488745); also: nearly all actives have a fitted effect of over 70% in size; also: potency is read from the fitted curve at half-maximal effect
How it was run: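 Decreased firefly luciferase luminescence indicates inhibited growth of reporter-integrated P. falciparum after two generations (96 h, 37 C, 5% CO2). Infected erythrocytes at 0.1% parasitemia, 2% hematocrit, in Albumax-supplemented RPMI 1640.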

[16] = molecular target: Thioredoxin reductase 1, cytoplasmic (Rattus norvegicus) (UniProt O89049); assay: qHTS Assay for Inhibitors of Mammalian Selenoprotein Thioredoxin Reductase 1 (TrxR1) (AID 488773); details: Potency: inhibition;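 also: drop in NADPH fluorescence over an 8 min run after selenite addition; series mostly up to about 57 µM; nearly all actives have a fitted effect of over 40% in size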
How it was run: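 Inhibition is scored from the loss of NADPH fluorescence between first and last reads of an 8-min kinetic run. Selenite (400 uM) was the substrate, added after 15 min compound preincubation at room temperature.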

[17] = molecular target: Ferritin light chain (Equus caballus) (UniProt P02791); assay: qHTS Validation Assay for Identification of Novel General Anesthetics (AID 2323); also: series mostly up to about 77 µM
How it was run: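 Competitive displacement of profluorescent 1-aminoanthracene (1-AMA, 50% saturated solution in PBS) from 10 uM horse-spleen apoferritin. Compounds incubated 10 min at room temperature; fluorescence read at 380 nm excitation/535 nm emission, normalized to free 1-AMA and complex, fitted with four-parameter Hill equation.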

[18] = High Content Imaging Cell-Based qHTS for Inhibitors of the mTORC1 Signaling Pathway in MEF (Tsc2-/-, p53-/-) Cells (AID 2666);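 also: percent of cells scored positive for phospho-rpS6 Ser235/236 immunostaining by imaging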
How it was run: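 Tsc2-/-, p53-/- MEFs (empty-vector stable) grown in DMEM + 10% FBS were exposed to compounds for 24 hrs at 37 degree Celsius, fixed, and stained with Alexa-488 anti-phospho-rpS6 Ser235/236 plus Hoechst. Imaging gave the percentage of positive cells per well.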

[19] = molecular target: RecQ-like DNA helicase BLM (Homo sapiens) (UniProt P54132); assay: qHTS Validation Assay for Inhibitors of Bloom's syndrome helicase (BLM) (AID 2364)
How it was run: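 Forked 20-bp duplex substrate (200 nM, TAMRA/BHQ-2) plus 2 mM ATP added after 15 min compound preincubation with 50 nM enzyme, pH 8.0, poly(dI-dC) 2.5 ug/ml. Strand separation followed by fluorescence (525/598 nm) over 2 h, normalized to enzyme-free and DMSO controls.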

ATP-dependent DNA helicase Q1 (Homo sapiens), sequence (P46063 whole entry, looked up): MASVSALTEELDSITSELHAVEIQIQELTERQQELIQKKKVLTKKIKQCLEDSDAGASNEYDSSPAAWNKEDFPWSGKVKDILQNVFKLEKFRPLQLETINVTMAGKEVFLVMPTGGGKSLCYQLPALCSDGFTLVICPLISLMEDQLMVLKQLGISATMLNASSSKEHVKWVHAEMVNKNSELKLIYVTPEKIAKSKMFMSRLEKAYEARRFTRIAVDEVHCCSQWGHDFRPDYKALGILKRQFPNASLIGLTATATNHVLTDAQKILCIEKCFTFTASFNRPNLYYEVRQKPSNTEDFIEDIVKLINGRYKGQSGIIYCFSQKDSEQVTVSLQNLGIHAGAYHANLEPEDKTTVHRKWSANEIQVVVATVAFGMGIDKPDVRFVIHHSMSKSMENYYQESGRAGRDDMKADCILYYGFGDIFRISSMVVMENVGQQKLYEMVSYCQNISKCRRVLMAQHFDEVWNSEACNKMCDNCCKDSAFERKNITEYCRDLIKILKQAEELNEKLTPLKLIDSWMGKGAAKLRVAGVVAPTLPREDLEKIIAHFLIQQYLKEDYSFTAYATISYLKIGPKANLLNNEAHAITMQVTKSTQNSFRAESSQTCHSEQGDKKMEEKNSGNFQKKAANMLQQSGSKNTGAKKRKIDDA
Thioredoxin reductase 1, cytoplasmic (Rattus norvegicus), sequence (O89049 whole entry, looked up): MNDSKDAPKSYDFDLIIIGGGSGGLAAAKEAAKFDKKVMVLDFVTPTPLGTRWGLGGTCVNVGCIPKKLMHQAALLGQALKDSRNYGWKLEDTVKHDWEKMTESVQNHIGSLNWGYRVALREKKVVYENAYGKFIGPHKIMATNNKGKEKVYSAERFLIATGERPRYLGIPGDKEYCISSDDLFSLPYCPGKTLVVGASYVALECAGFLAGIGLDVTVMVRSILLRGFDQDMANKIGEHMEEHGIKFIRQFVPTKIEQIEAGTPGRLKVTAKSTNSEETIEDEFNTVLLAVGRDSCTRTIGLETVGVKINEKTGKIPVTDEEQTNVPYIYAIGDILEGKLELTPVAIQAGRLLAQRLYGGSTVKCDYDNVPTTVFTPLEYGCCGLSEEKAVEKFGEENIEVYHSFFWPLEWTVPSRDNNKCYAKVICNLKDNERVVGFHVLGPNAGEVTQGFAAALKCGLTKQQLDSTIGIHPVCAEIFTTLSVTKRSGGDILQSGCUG
Tumor susceptibility gene 101 protein (Homo sapiens), sequence (Q99816 whole entry, looked up, the tested form may be a part): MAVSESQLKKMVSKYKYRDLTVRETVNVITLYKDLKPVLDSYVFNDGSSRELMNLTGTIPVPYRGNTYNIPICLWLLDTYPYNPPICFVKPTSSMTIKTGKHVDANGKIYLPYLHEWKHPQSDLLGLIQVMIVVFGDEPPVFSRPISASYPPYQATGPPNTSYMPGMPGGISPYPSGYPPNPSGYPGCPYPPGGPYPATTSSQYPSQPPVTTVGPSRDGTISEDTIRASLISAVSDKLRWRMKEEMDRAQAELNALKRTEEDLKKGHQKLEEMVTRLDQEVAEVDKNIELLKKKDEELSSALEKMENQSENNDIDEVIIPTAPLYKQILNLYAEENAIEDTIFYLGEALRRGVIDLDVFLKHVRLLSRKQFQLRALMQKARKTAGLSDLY
Ubiquitin carboxyl-terminal hydrolase 2 (Homo sapiens), sequence (O75604 whole entry, looked up): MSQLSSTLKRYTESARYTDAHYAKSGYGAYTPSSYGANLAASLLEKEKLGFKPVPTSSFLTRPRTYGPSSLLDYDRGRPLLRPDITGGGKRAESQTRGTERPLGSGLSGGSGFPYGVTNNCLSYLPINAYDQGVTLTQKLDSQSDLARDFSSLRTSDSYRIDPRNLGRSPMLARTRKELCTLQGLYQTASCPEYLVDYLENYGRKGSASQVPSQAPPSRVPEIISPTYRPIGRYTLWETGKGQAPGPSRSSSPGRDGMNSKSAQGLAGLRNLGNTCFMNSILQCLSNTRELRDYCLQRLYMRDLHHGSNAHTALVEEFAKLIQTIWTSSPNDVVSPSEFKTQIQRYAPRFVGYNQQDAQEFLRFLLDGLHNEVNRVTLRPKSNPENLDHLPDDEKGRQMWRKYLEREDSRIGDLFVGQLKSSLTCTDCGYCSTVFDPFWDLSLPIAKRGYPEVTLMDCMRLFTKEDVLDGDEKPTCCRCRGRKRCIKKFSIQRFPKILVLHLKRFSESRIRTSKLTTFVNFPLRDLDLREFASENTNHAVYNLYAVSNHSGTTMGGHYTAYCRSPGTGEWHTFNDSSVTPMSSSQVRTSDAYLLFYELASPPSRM
RecQ-like DNA helicase BLM (Homo sapiens), sequence (P54132 whole entry, looked up): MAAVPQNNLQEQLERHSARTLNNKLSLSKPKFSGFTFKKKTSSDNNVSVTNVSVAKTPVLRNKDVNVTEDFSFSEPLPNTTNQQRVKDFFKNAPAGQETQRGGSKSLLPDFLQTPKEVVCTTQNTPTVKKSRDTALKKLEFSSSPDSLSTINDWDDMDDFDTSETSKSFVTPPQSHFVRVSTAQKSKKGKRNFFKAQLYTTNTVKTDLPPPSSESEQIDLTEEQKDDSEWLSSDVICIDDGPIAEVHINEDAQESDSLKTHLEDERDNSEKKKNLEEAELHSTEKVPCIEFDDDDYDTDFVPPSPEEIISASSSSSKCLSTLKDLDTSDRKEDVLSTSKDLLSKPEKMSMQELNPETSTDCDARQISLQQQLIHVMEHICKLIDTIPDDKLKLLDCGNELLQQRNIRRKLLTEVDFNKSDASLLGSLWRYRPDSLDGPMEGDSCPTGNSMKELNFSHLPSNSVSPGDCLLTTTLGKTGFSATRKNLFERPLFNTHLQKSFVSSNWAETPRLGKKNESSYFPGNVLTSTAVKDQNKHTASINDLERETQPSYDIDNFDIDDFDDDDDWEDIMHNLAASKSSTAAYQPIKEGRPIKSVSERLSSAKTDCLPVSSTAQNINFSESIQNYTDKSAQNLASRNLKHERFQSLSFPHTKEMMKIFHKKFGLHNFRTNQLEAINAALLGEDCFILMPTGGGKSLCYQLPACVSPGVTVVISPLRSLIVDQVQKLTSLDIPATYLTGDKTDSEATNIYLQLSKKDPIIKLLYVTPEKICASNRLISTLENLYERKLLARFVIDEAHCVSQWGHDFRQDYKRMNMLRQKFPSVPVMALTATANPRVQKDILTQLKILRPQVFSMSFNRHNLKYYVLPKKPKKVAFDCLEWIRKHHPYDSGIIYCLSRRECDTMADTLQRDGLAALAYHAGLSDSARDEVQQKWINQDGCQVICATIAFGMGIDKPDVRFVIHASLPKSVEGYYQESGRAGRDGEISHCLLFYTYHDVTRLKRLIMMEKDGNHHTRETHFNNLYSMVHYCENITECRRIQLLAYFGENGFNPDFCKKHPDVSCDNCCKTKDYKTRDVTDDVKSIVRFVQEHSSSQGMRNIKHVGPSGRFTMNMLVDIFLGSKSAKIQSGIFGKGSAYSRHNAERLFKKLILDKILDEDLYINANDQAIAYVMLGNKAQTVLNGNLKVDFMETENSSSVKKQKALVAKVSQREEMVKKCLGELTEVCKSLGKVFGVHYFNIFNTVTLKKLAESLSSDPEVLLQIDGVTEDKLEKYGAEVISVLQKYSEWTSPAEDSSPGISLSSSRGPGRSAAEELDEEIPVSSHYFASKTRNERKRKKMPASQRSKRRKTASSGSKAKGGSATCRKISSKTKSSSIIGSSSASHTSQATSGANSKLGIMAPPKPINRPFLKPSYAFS
Ferritin light chain (Equus caballus), sequence (P02791 2-175 limits assumed): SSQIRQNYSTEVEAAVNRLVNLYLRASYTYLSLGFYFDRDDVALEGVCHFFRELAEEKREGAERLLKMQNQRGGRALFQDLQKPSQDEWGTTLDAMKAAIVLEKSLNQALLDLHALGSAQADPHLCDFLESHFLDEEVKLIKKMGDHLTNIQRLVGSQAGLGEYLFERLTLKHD
Flap endonuclease 1 (Homo sapiens), sequence (P39748 whole entry, looked up): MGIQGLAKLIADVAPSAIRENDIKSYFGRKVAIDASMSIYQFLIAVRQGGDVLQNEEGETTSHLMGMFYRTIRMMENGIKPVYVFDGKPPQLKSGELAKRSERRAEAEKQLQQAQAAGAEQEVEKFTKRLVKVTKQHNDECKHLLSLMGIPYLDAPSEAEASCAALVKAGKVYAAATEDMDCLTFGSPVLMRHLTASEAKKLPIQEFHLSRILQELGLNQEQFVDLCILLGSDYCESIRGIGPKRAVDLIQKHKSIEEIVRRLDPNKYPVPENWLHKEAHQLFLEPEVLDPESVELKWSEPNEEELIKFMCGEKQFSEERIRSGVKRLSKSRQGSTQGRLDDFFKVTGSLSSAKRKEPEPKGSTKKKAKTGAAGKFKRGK
ATP-dependent 6-phosphofructokinase (Trypanosoma brucei brucei), sequence (O15648 whole entry, looked up): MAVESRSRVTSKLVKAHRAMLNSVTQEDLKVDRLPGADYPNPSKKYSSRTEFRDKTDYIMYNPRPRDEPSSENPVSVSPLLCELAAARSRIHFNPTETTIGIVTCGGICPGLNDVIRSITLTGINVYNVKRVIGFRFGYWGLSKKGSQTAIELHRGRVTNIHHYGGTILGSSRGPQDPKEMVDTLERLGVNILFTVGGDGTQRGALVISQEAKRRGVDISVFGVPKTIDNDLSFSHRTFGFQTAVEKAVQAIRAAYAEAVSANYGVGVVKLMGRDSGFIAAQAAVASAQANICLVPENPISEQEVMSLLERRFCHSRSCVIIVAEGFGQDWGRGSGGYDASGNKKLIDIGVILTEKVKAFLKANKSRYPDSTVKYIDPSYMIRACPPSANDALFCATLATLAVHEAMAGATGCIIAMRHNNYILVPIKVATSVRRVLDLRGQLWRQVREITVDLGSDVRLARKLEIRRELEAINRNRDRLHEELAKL
Beta-2 adrenergic receptor (Homo sapiens), sequence (P07550 whole entry, looked up): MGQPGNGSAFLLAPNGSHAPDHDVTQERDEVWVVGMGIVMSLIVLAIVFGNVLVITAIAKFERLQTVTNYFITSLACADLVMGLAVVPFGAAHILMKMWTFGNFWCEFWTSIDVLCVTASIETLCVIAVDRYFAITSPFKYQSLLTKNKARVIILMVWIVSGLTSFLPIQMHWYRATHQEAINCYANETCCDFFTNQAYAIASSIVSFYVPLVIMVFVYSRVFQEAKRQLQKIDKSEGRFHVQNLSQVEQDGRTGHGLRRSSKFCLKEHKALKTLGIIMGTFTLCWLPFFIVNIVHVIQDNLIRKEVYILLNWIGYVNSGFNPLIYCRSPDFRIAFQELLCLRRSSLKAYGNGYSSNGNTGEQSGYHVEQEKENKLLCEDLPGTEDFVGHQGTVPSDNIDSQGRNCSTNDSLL

SMILES	Potency [1]	outcome [2]	Potency [3]	Potency [4]	Potency [5]	Potency [6]	Potency [7]	outcome [8]	Potency [9]	outcome [10]	Potency [11]	Potency [12]	outcome [13]	Potency [14]	Potency [15]	Potency [16]	Potency [17]	Potency [18]	Potency [19]
Cc1cc(C(C)(C)C)cc(C)c1CC1=NCCN1	inactive	inactive	inactive	inactive	inactive	inactive	inactive	inactive	inactive	inactive	inactive	inactive	inactive	inactive	–	–	–	–	–
Clc1ccccc1C(c1ccccc1)(c1ccccc1)n1ccnc1	inactive	inactive	inactive	inactive	–	inactive	inactive	inactive	inactive	inactive	–	1040 nM (active)	inactive	inactive	1170 nM (active)	inactive	–	–	–
COc1ccc(C2CNC(=O)C2)cc1OC1CCCC1 (stereo unspecified)	inactive	–	inactive	inactive	inactive	inactive	–	inactive	–	–	inactive	inactive	–	inactive	–	–	inactive	–	–
Clc1ccc2nsnc2c1NC1=NCCN1	–	–	inactive	inactive	–	inactive	inactive	inactive	inactive	inactive	–	–	inactive	inactive	–	inactive	–	inactive	–
C[C@H]1c2cccc(O)c2C(O)=C2C(=O)[C@]3(O)C(O)=C(C(N)=O)C(=O)[C@@H](N(C)C)[C@@H]3[C@@H](O)[C@@H]21	–	inactive	inactive	inactive	–	inactive	inactive	inactive	inactive	inactive	inactive	–	inactive	23800 nM (active)	–	–	–	inactive	–
Cn1ccc2cc3c(cc21)CCN3C(=O)Nc1cccnc1	inactive	–	inactive	inactive	inactive	inactive	–	inactive	–	–	–	–	inactive	–	–	–	inactive	–	–
Clc1ccc2c(c1)C(N1CCNCC1)=Nc1ccccc1O2	inactive	–	–	–	inactive	inactive	inactive	inactive	–	inactive	–	–	inactive	inactive	–	inactive	–	–	inactive
O=c1c(O)c(-c2ccc(O)c(O)c2)oc2cc(O)cc(O)c12	–	–	inactive	inactive	inactive	–	–	inactive	–	inactive	–	–	inactive	–	–	inactive	inactive	–	–
NC(CO)C(=O)NNCc1ccc(O)c(O)c1O (stereo unspecified)	inactive	–	–	–	inactive	inactive	–	inactive	inactive	inactive	–	inactive	inactive	inactive	inactive	–	–	inactive	inactive
CN(C)CCCN1c2ccccc2CCc2ccc(Cl)cc21	inactive	inactive	–	–	inactive	inactive	–	inactive	–	–	–	1310 nM (active)	inactive	inactive	–	inactive	–	inactive	inactive
O=C(Nc1ccc([N+](=O)[O-])cc1Cl)c1cc(Cl)ccc1O	inactive	inactive	2070 nM (active)	1170 nM (active)	316 nM (active)	inactive	inactive	inactive	–	–	inactive	–	inactive	inactive	–	inactive	–	inactive	–
O=C(c1ccc(OCCN2CCCCC2)cc1)c1c(-c2ccc(O)cc2)sc2cc(O)ccc12	inactive	–	–	–	11200 nM (active)	inactive	inactive	inactive	20600 nM (active)	–	–	–	inactive	inactive	–	inactive	–	–	–
COc1cc2nc(N(C)CCCNC(=O)C3CCCO3)nc(N)c2cc1OC (stereo unspecified)	–	–	inactive	inactive	–	inactive	inactive	inactive	inactive	–	–	–	inactive	inactive	–	inactive	–	inactive	–
OCCN1CCN(CCCN2c3ccccc3Sc3ccc(C(F)(F)F)cc32)CC1	inactive	–	–	–	–	inactive	inactive	inactive	–	–	–	–	inactive	inactive	–	–	–	–	inactive
OCCN(CCO)c1nc(N2CCCCC2)c2nc(N(CCO)CCO)nc(N3CCCCC3)c2n1	inactive	inactive	inactive	inactive	12600 nM (active)	–	–	–	–	inactive	inactive	9280 nM (active)	inactive	inactive	–	inactive	–	–	–
Cc1ccc(C(=O)Nc2ccc(S(=O)(=O)O)c3cc(S(=O)(=O)O)cc(S(=O)(=O)O)c23)cc1NC(=O)c1cccc(NC(=O)Nc2cccc(C(=O)Nc3cc(C(=O)Nc4ccc(S(=O)(=O)O)c5cc(S(=O)(=O)O)cc(S(=O)(=O)O)c45)ccc3C)c2)c1	–	inactive	inactive	inactive	inactive	3290 nM (active)	7520 nM (active)	–	inactive	–	675 nM (active)	inactive	inactive	336 nM (active)	–	–	inactive	inactive	inactive
COc1ccccc1OCCNCC(O)COc1cccc2[nH]c3ccccc3c12 (stereo unspecified)	–	inactive	–	–	–	inactive	inactive	inactive	–	–	–	–	inactive	inactive	–	inactive	–	–	–
